# Vif inh = HIV Vif self-association inhibitors, primary screen, imaging, HEK293T, single point; hit rate 0.35% among 340,000; HEK293T cells, Vif self-association by quenched fluorescence, 24 h; AID 602346, 2012; inhibition, % at 7.49 µM; in the data active = inhibition above about 50%, passing the limit was not always enough; inconclusive = no clear call, values can overlap the other calls; inactive = below about 31%
# PvdQ acylase = P. aeruginosa PvdQ acylase inhibitors, primary screen, biochemical, fluorescence, plate reader and imaging, single point; purified PvdQ acylase; AID 488965, 2010; inhibition, % at 10 µM; hit rate 0.063% among 340,000; PvdQ acylase [Pseudomonas aeruginosa LESB58]; in the data active = inhibition above about 30%, passing the limit was not always enough; inconclusive = no clear call, values can overlap the other calls;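 note: 0% = vehicle neutral wells and 100% = reference inhibitor wells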
# Glyco luc inh = increase of ERlucT glycosylation luciferase signal, primary screen, N-linked glycosylation inhibitor project, D54 ERlucT cells, luminescence, set 2; D54 ERlucT glycosylation luciferase reporter, 24 h; percent of 100 nM tunicamycin response; reporter increase, % at 12.5 µM; hit rate 0.23% among 360,000; AID 588692, 2011;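 active = mean luciferase reporter signal, scaled so untreated is 0 and the glycosylation-blocking control 100, at or above a set limit in every replicate; inconclusive = mean reaches the limit but not every replicate does; inactive = mean below the limit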;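 note: luciferase carries N-glycosylation sites so blocking glycosylation raises the light; 0% = median of neutral control wells and 100% = median of 100 nM tunicamycin wells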
# PDI inh = inhibitors of human PDI, primary screen, biochemical, turbidity, single point, plate reader; inhibition, % at 10 µM; PDI insulin aggregation turbidity, A650, 90 min; hit rate 0.052% among 350,000; AID 588391, 2011;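 active = mean inhibition across replicates of 30% or more, whatever share of single replicates reach that level; inconclusive = mean inhibition below 30% while every single replicate reaches 30%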
# ERp5 block = inhibitors of ERp5-driven insulin aggregation, primary screen, biochemical, turbidity, absorbance 650 nm, single point; AID 651711, 2012; inhibition, % at 9.99 µM; hit rate 0.05% among 350,000; 90 min; Protein disulfide-isomerase A6 (Homo sapiens), Q15084;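 active = mean replicate inhibition above about 25%, with every replicate also reaching it, limit read from the data, passing the limit was not always enough; inconclusive = only one of those two criteria met; inactive = neither criterion met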
# Target sequence (Q15084 whole entry, looked up): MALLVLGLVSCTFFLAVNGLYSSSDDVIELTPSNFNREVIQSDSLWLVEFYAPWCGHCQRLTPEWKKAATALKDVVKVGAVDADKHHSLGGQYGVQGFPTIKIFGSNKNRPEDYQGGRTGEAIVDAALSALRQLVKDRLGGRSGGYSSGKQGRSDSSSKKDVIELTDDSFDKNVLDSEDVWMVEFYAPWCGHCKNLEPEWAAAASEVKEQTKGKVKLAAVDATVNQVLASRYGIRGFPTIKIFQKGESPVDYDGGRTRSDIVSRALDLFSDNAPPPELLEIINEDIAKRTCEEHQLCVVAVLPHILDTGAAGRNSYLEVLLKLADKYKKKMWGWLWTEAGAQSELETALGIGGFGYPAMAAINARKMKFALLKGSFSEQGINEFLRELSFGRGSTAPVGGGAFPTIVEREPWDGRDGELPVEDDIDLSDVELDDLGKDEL
# The depositor's hits bear a star; ? = inconclusive; . = no result given; ! = not confirmed by another sample. Most compounds without a hit are left out; they make up all but 0.56% or so of the library.
SMILES,Vif inh,PvdQ acylase,Glyco luc inh,PDI inh,ERp5 block
COCCNC(=O)c1cc2nc(-c3ccccc3)cc(C)n2n1,-21,34*,1,-6,-3
COC(=O)c1cc(/C=C/c2ccccc2)on1,2,54*,1,-4,.
Cc1ccc(S(=O)(=O)N2CCCCC2)cc1NC(=O)CSc1ncccn1,54*,-5,0,-4,3
CC(=O)c1ccc(S(=O)(=O)N(C)CC(=O)Nc2cc(C)on2)cc1,-7,-12,-1,-2,-1
O=C1CSC(=S)N1/N=C/c1cc(Br)c(O)c(Br)c1,70*,-12,1,3,.
CCn1ncc(Br)c1C(=O)Nc1sc2c(c1C(=O)OC)CCC2,-7,-15,4,-6,.
c1ccc2c(-c3nc4ccccc4[nH]3)cccc2c1,0,.,28*,-7,-8
COC(=O)c1ccc(-n2c(C)cc(C(=O)CCl)c2C)cc1,5,12,12,-2,2
Cc1cccc2cc(COC(=O)c3ccccc3)c(=O)[nH]c12,8,-16,2,15,.
CN(C(=O)CCn1c(=S)oc2ccccc21)c1ccc(F)cc1,0,36*,-1,-7,4
CN(C)S(=O)(=O)N1CCCN(S(=O)(=O)N(C)C)CC1,66*,-5,2,-3,.
CN1CCN(CC(=O)NC2CCCCC2)CC1,92*,-7,-1,-14,.
COc1cc(CNc2ccc(O)cc2)cc(Br)c1OCc1ccccc1,-7,-9,57*,9,1
O=C(CNC(=O)c1ccc(Br)o1)Nc1cccc(-c2cnc3ccccc3n2)c1,36,3,26*,-3,.
CN1C(=O)CSc2ccc(NC(=O)Nc3ccccn3)cc21,-5,-1,31*,-5,4
Cc1ccc(C(=O)NN2C(=O)c3ccc(S(=O)(=O)c4ccc(C(=O)O)cc4)cc3C2=O)cc1,-6,-19,-2,0,2
Cc1ccc(C(=O)NCC(=O)OCC(=O)c2ccc3c(c2)NC(=O)CO3)cc1,-1,-3,0,-11,1
CC(=O)Nc1ccccc1,-3,-8,1,0,-1
CCOC(=O)c1ccc(N2Cc3ccccc3C2)cc1O,-1,63*,-1,0,9
Cc1ccc(C(=O)Nc2ccncc2)cc1S(=O)(=O)N1CCOCC1,1,6,4,4,5
Cc1noc2ncc(C(=O)c3cc(F)ccc3O)cc12,-1,9,0,?,.
COc1ccc(S(=O)(=O)n2nc(-c3cc(OC)c(OC)c(OC)c3)cc2N)cc1OC,6,-8,4,-3,1
Cn1cnc(S(=O)(=O)N[C@H]2CC[C@H](CC(=O)NCC3CC3)O[C@@H]2CO)c1,.,.,.,.,-1
O=C(COC(=O)c1cc(S(=O)(=O)N2CCOCC2)ccc1F)c1ccc[nH]1,53*,-9,3,9,.
Cc1ccc(C(=O)Nc2ccccc2C(=O)N2CC(C)OC(C)C2)cc1 (stereo not drawn),5,.,46*,9,1
SMILES,Vif inh,PvdQ acylase,Glyco luc inh,PDI inh,ERp5 block
CCNC(=O)[C@H]1O[C@@H](n2cnc3c(N)nc(NCCc4ccc(CCC(=O)O)cc4)nc32)[C@H](O)[C@@H]1O,63*,6,1,-2,1
O=C1C=CC(=O)N1c1ccccc1N1C(=O)C=CC1=O,157*,-23,1,2,11
c1ccc(Cn2c(Nn3cnnc3)nc3ccccc32)cc1,10,-1,0,1,.
COc1cccc(NC(=O)COC(=O)c2c(NC(C)=O)sc(C)c2C)c1,0,-10,-1,3,-8
CCNC(=O)C1CN(S(=O)(=O)c2ccccc2)CCN1S(=O)(=O)c1ccccc1 (stereo not drawn),-2,-5,1,5,1
COc1cccc(-c2nc3ccccc3s2)c1,-13,4,-13,-1,.
c1ccc(-c2nnc(-c3ccco3)o2)cc1,7,-6,-2,-4,.
CCC(C)NC(=O)CO/N=C/c1ccccc1OC(F)F (stereo not drawn),1,13,2,6,1
CCOc1ccc(NC(=O)/C(C#N)=C\c2ccc(N3CCCC3)c(C)c2)cc1,54*,-6,-6,-2,2
COC(=O)c1ccc(Oc2c(C)oc3cc(OCc4cnn(-c5ccccc5)c4)ccc3c2=O)cc1,10,-19,0,0,.
COc1ccc(/C=C/C(=O)c2ccoc2)cc1,9,40*,2,5,4
O=C1N[C@H]2CC=C[C@H]2N(Cc2cccs2)c2ccccc21,6,-7,54*,7,4
c1ccc2[nH]c(-c3ccnc4ccccc34)nc2c1,9,-13,1,18,.
OC(CNCc1ccccc1Cl)COc1ccc(F)cc1 (stereo not drawn),65*,-7,-1,8,3
Cc1cc(C)n(CC(=O)N2CCc3ccccc32)c(=O)c1C#N,1,-1,1,-6,-1
Cn1nnnc1SCc1ccc(C(=O)Nc2ccc(Br)cc2)cc1,81*,17,-8,5,.
CC(C)CC#Cc1ccc2c(c1)O[C@@H](CN(C)C(=O)c1ccccn1)[C@H](C)CN([C@H](C)CO)S2(=O)=O,.,.,.,.,-2
CCc1nc2ccc(F)cc2c(C(=O)NC2CCCCC2C)c1C (stereo not drawn),54*,8,2,4,3
CCCS(=O)(=O)c1cnc(C2COc3ccccc3O2)nc1N (stereo not drawn),80*,-3,-18,10,0
Cc1cc(-c2ccccc2)nc2cc(C(=O)NCCCn3ccnc3)nn12,12,-9,3,1,.
CC1(C(=O)NCc2ccccc2)Oc2ccccc2NC1=O (stereo not drawn),7,-15,1,-5,.
COC(=O)c1cc(/C=C/c2ccccc2)[nH]n1,0,0,0,-4,3
Cc1ccc(S(=O)(=O)N2CCC(C(=O)Nc3ccc(C(C)C)cc3)CC2)cc1,-4,-20,-5,-3,2
O=C(COc1ccccc1CNCc1ccccc1)Nc1ccccc1,-6,-9,47*,-49,.
Cc1c(-c2cccc(Cl)c2)nc2ccccc2c1C(=O)OC/C(O)=C(\C#N)c1nc2ccccc2[nH]1,-4,-8,63*,0,-2
Cc1ccc2nc(-c3ccc(O)cc3)oc2c1,0,32*,-11,7,-3
COc1cccc(CNC(=O)CCS(=O)(=O)c2ccc3c(c2)CC(C)N3C(=O)C2CC2)c1 (stereo not drawn),6,-17,0,-4,-3
